FLuc modulator: qHTS profiling assay for firefly luciferase inhibitor/activator using purifed enzyme and Km concentrations of substrates (counterscreen for miR-21 project) | purified FLuc, Km substrates, luminescence inhibition | Potency, µM (titrated, usually from 57.5 µM), for the others: at the top dose activity change, negative = inhibition, usual class: inhibitors | 360,000 tested, 6.9% active;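 also: plate controls were vehicle for no effect and reference inhibitor for full effect; nearly all actives have a fitted effect of over 55% in size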
Target sequence (P08659 whole entry, looked up): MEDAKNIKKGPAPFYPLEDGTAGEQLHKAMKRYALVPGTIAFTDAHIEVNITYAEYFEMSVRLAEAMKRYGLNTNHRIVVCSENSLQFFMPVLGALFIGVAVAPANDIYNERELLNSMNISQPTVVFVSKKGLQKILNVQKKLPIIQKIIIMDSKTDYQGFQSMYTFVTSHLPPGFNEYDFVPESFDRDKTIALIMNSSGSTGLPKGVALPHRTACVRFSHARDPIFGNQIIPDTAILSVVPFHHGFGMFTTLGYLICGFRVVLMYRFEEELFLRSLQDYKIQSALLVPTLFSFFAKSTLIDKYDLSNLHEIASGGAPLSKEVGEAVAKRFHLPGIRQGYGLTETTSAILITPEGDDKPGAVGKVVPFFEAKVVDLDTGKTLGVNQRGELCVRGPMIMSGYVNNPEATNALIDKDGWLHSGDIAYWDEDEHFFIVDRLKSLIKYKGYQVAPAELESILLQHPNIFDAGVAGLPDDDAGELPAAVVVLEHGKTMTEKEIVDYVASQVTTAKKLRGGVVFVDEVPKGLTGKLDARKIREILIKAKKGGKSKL
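Biochemical qHTS of compounds, final roughly 60 µM downward over six points, against 10 nM purified firefly luciferase using Km concentrations of substrates (10 uM D-luciferin, 10 uM ATP) in Tris acetate pH 7.5 buffer; luminescence output.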
ELG1 genotox: qHTS screen for small molecules that induce genotoxicity in human embryonic kidney (HEK293T) cells expressing luciferase-tagged ELG1 | HEK293T ELG1-luciferase reporter, luminescence, 16 h | Potency, µM (titrated, usually from 46 µM), without a hit: at the top dose activity change, positive = activation, actives largely listed as activators | 330,000 tested, 1.3% active | AID 504466, 2011; also: % of control where 0% means no effect; nearly all actives have a fitted effect of over 60% in size
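Screening used a luciferase reporter fused to human ELG1 in HEK293T cells. Luminescence was read on a CCD plate imager after 16 hr exposure and 30 min ONE-Glo incubation.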
SMN2 splice enh: qHTS Assay for Enhancers of SMN2 Splice Variant Expression | 210,000 tested, 2.8% active | Potency, µM (doses to about 46.1 µM), for inactives: top-dose activity change, positive = activation, usual class: activators | HEK293 SMN2-luciferase splicing reporter, luminescence, 30-36 h; also: % of control where 0% means no effect; nearly all actives have a fitted effect of over 55% in size
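qHTS luciferase splicing reporter: luminescence rises when SMN2 exon 7 is included in transfected HEK293 cells. Compound exposure lasted 30-36 h at 37C, with 4.5 mM final sodium butyrate as control, followed by a ONE-Glo read.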
Rab9 promoter act: qHTS Assay for Rab9 Promoter Activators; Huh7 Rab9 promoter-luciferase reporter, luminescence, 24 h; 320,000 tested, 2.8% active; AID 485297, 2010; Potency, µM (series often up to 9.22 µM), inactives show top-dose activation, negative = inhibition, actives largely listed as activators; also: % of control where 0% means no effect; nearly all actives have a fitted effect of over 60% in size
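Measured in stably transfected Huh7 cells bearing a Rab9 promoter–luciferase construct: 24 h compound treatment at 37 °C, followed by luminescence detection.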
ELG1 repair inh: qHTS screen for small molecules that inhibit ELG1-dependent DNA repair in human embryonic kidney (HEK293T) cells expressing luciferase-tagged ELG1; HEK293T ELG1-luciferase reporter, luminescence, 16 h; DNA damage induced by 5-fluorouridine; Potency, µM (doses to about 46.1 µM), inactives show top-dose activity change, negative = inhibition, usual class: inhibitors; 330,000 tested, 2.3% active; also: % is scaled to controls: 0 for no effect and ±100 for the full control effect; nearly all actives have a fitted effect of over 55% in size
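HEK293T cells expressing luciferase-tagged ELG1 (2,000/well) received 5-Fluorouridine plus compound or DMSO for 16 hr at 37 °C. Luciferase was read by ONE-Glo luminescence after 30 min at room temperature.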
NPC1 prom act: qHTS Assay for NPC1 Promoter Activators; Huh7 NPC1 promoter luciferase reporter, 24 h; Potency, µM (titrated, usually from 9.22 µM), for the others: at the top dose activation, actives largely listed as activators; 320,000 tested, 2.4% active; AID 485313, 2010; also: % of control where 0% means no effect; nearly all actives have a fitted effect of over 60% in size
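Cells: Huh7 expressing luciferase under the NPC1 promoter, 1500/well. Seeded 2 h, compound added, incubated 24 h at 37 °C. Luciferase reagent, 10 min ambient, then luminescence.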
Numbers without * were called inactive; ? = inconclusive; · = no result given. Shown are actives, neighbours in structure and some others; about 9.2% of the full set was active somewhere. Calls follow the shape of the dose curve; as a rule, active = well fitted curve in the direction sought with a large enough effect; inconclusive = small, poorly fitted or top-dose-only effect, or another doubt; inactive = no such curve, though single readings can be large; an effect the other way counts as inactive or inconclusive. Potency is read from the fitted curve at half-maximal effect.

SMILES | FLuc modulator | ELG1 genotox | SMN2 splice enh | Rab9 promoter act | ELG1 repair inh | NPC1 prom act
CN(CC(=O)Nc1cccc(F)c1)C(=O)CNS(=O)(=O)c1ccc(N(C)C)c([N+](=O)[O-])c1 | -1% | 3% | · | 2% | -2% | -1%
COc1ccc(-c2cc(C(=O)N3CCOCC3)no2)cc1 | 1.5µM* | 0.41µM* | · | 0.45µM* | ? | 0.35µM*
Cc1c(CCC(=O)NCCc2ccc(Cl)cc2)c(=O)oc2c(C)c(O)ccc12 | 4% | · | -47% | · | · | ·
COc1ccc(O)c(-c2nc(N)nc(N)n2)c1 | ? | 15% | · | -1% | -1% | 4µM*
COc1ccc(-n2ncc3c(NCc4ccccn4)ncnc32)cc1 | 15µM* | ? | ? | ? | ? | ?
Cc1ccc(/C=N/N2C(=O)c3ccccc3NC2c2ccc(C)cc2)cc1 (centres undefined) | ? | ? | 13µM* | ? | ? | 26%
O=S(=O)(Nc1ccc(O)c2ccccc12)c1cccs1 | -20% | -32% | · | 18% | 9.2µM* | -6%
O=C1CC(c2ccccc2)CC(O)=C1C=Nc1ccccc1 (centres undefined) | 17µM* | 0% | -4% | 1% | -10% | -4%
CC1CCN(C(=O)CSc2nnc3c(n2)[nH]c2ccc(F)cc23)CC1 | -1% | -10% | · | -15% | -26% | -4%
N#C/C(=C\c1ccccn1)c1nc2ccccc2s1 | 3.4µM* | ? | 15% | ? | ? | 2%
OCc1c(OCc2cccc(F)c2)ccc2ccccc12 | ? | 15% | · | 9% | ? | 15%
COc1cc(OC)cc(C(=O)Nc2ccc(-c3nc4ccccc4s3)c(C)c2)c1 | -8% | · | · | · | · | ·
O=C(NNC(=O)c1ccccn1)c1ccc(OC(F)F)cc1 | · | ? | · | · | -13% | ·
CNC(=O)Cn1ncc2c(C)n(Cc3ccc(C)cc3)c(C)c2c1=O | -1% | 2% | -21% | 4% | 4% | -5%
O=C(Nc1nccs1)c1ccc(-c2ccc(Cl)cc2)o1 | 0.21µM* | ? | 11µM* | 1µM* | ? | 1.4µM*
CCc1cc2c(=O)[nH]c(N3CCCC3)nc2s1 | ? | 11% | ? | ? | ? | 17%
Fc1cccc2sc(Nc3nnc(-c4ccco4)o3)nc12 | 11µM* | 2.6µM* | 3.5µM* | 2.5µM* | ? | 4µM*
Nc1ccc2nc(SCC(=O)N3CCOCC3)sc2c1 | -14% | 14% | · | 23% | ? | 13%
CCc1c(C)c2cc3c(c(C)c2oc1=O)OCN(CCc1ccccc1F)C3 | ? | · | 24% | · | · | ·
CC(NC(=O)CCc1nnc(-c2ccc(-c3ccccc3)cc2)o1)c1nccs1 (centres undefined) | 17µM* | 4% | 10µM* | 13% | ? | 18%
Cc1ccc(CCNC(=O)c2nnc(CS(=O)(=O)c3ccccc3)o2)cc1 | -2% | 3% | · | -3% | 0% | 1%
CCOC(=O)c1[nH]c(CN2CCN(c3ccc(OC)cc3)CC2)c(C(=O)OCC)c1C | -1% | 5% | · | 1% | 18µM* | -4%
Cc1ccc(C(=O)N2CCN(c3ccccc3)CC2)cc1NC(=O)c1nsc2ccccc12 | -4% | · | · | · | · | ·
COc1ccc(NS(=O)(=O)c2cccc(NC(=O)COc3ccc(OC)cc3)c2)cc1 | 17µM* | -7% | · | -7% | ? | 12%
CC(C)Oc1cccc(C(=O)NC(=S)Nc2ccccc2)c1 | 2.4µM* | ? | 11µM* | 3.2µM* | ? | ?
CCc1nc(Nc2cccc(O)c2)c2oc3ccccc3c2n1 | 19µM* | -10% | · | 1% | ? | 12%
COc1cccc2cc(C(=O)Nc3ccc(CC(=O)O)cc3)c(=O)oc12 | 1.5µM* | · | -17% | · | · | ·
N#CC1=C(N)NC(SCc2ccccc2)=C(C#N)C12CCCCC2 | -3% | -6% | -23% | 7% | ? | -2%
